# Screens (PubChem BioAssay)
# In the library only some 3% were active in any assay of this set; here they are far more common.
# TWEAK Fn14 block = inhibitors of TWEAK-Fn14 interaction signaling; 2% of 360,000 active; TWEAK-stimulated Fn14 reporter cells, luciferase luminescence, 8 h; inhibition, % at 10 µM; in the data active = inhibition above about 50%
# TRPM1 prom inh = inhibitors of MITF-driven TRPM1 promoter in melanoma cells. SK-MEL-5 TRPM1 promoter luciferase, 24 h. inhibition, % at 12.5 µM. 0.83% of 330,000 active;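 active = mean inhibition across replicates of 60% or more, whatever share of single replicates reaches that level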
# MITF TRPM1 HTS = activators of MITF-driven TRPM1 promoter activity in SK-MEL-5 cells; 0.75% of 300,000 active; activation, % at 12.5 µM; SK-MEL-5 TRPM1-promoter luciferase, 24 h; % of positive control, neutral wells = 0;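 active = mean activation of at least 80% with every replicate also reaching 80%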
# LGR2 antag = blocks bursicon-induced cAMP signaling via Drosophila LGR2; HEK293 LGR2, CRE-luciferase, bursicon-stimulated, 4 h; inhibition, % at 9.99 µM; 0.35% of 380,000 active; AID 720647;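 active = drop in luminescence signal, shown as inhibition above about 50% in the replicate tests, limit read from the data, passing the limit was not always enough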;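 also: agonist challenge used bursicon conditioned medium at about half maximal strength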
# EBV LMP1 NFkB = inhibitors of Epstein-Barr LMP1-induced NF-kappaB reporter; 0.69% of 350,000 active; LMP1-induced NF-kappaB luciferase reporter cells, luminescence; inhibition, % at 12.5 µM; AID 504558; in the data active = inhibition above about 41%
# TROY signal inh = blocks TROY-dependent signaling in reporter cells. Q293 LMP1-TROYcd NF-kB luciferase reporter, 4 h. inhibition, % at 10 µM. 0.98% of 360,000 active. AID 1347056;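 active = compounds whose plate-normalised and pattern-corrected inhibition of the luciferase reporter signal at the single screening dose is 50% or more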
# Hits are given with their value; - = inactive; ? = inconclusive; . = no result given.
SMILES,TWEAK Fn14 block,TRPM1 prom inh,MITF TRPM1 HTS,LGR2 antag,EBV LMP1 NFkB,TROY signal inh
CNC[C@@H]1OCCCC[C@@H](C)Oc2ccc(NC(=O)CCC(F)(F)F)cc2C(=O)N([C@H](C)CO)C[C@H]1C,.,.,.,-,.,.
C[C@@H]1CN([C@@H](C)CO)C(=O)c2cccc(NC(=O)Nc3ccc(F)cc3)c2O[C@H]1CN(C)S(=O)(=O)c1cccs1,.,.,.,-,.,.
COc1cccc2c1C(=O)C=C(C)C2=O,-,?,-,-,-,-
COc1ccc(C2C(O)C(c3c[nH]c4ccccc34)=NN2C(=O)CCl)cc1 (stereo unspecified),94,98,-,-,-,-
CCCCCCn1c2c(c(=N)c3c1CCC3)CCC2,-,?,-,-,?,59
COc1ccc(-n2nc(C#N)c(Cl)cc2=O)cc1,96,100,-,105,-,61
O=C1/C(=C\c2ccc([N+](=O)[O-])cc2)CCc2ccccc21,86,-,-,-,-,55
CCCc1sc(N/N=C/c2ccccn2)nc1-c1ccc(F)cc1,-,63,-,.,63,-
CO[C@H]1CN(C)C(=O)c2ccc(NC(C)=O)cc2OC[C@H](C)N(CC2CC2)C[C@H]1C,.,.,.,-,.,.
CSC(SC)=C(C#N)C(=O)c1ccccc1,-,65,.,-,-,-
Cc1ccc(-c2ccccc2[C@@H]2[C@H](C#N)N(C(=O)Cc3cccnc3)[C@H]2CO)cc1,.,.,.,-,.,.
COc1ccccc1-c1cc(C(F)(F)F)nc(S(=O)(=O)CCCC(=O)O)n1,-,-,-,.,-,-
CCN(CC)S(=O)(=O)c1ccc(N=NC2=C(O)CCCC2=O)cc1,-,-,-,-,63,-
CCOC(=O)c1sc(NC(=O)c2cc(-c3ccc(C)cc3)nc3ccccc23)c(C#N)c1C,62,-,-,.,-,-
COc1ccccc1CNS(=O)(=O)c1cc(CN2C(=O)c3cccnc3C2=O)ccc1OC,-,-,-,-,-,-
CCOC(=O)/C=C/C(=O)Nc1cccc([N+](=O)[O-])c1,-,-,-,.,-,-
CCC(=O)N[C@@H]1CC[C@@H](CC(=O)NCc2cc(F)cc(F)c2)O[C@H]1CO,.,.,.,-,.,.
CCOC(=O)c1cn[nH]c1NC(=S)Nc1ccc(OC)cc1,76,-,.,.,-,62
Cc1ccsc1C(=O)N/N=C/c1ccc2c(c1)OCO2,55,-,-,?,-,-
CC(C)COC(=O)c1ccc2c(c1O)C(=O)c1ccccc1C2=O,71,-,.,.,-,-
C#CC(=O)N(c1cccc(OC)c1)C(C(=O)NC1CCCC1)c1cccs1 (stereo unspecified),55,107,-,104,96,-
O=C(Nc1ccccn1)c1sc2cccc(F)c2c1Cl,62.8,-,-,-,-,-
CCCC(=O)Nc1ccc2oc(-c3ccncc3)nc2c1,-,-,-,.,-,-
Cc1cc(O)c2c(-c3ccccc3)cc(=O)oc2c1,-,-,-,.,-,-
O=c1[nH]c(CSc2ccccn2)nc2c1oc1ccccc12,65,-,-,80,-,-
SMILES,TWEAK Fn14 block,TRPM1 prom inh,MITF TRPM1 HTS,LGR2 antag,EBV LMP1 NFkB,TROY signal inh
CCC(=O)Nc1ccc2c(c1)Cc1cc([N+](=O)[O-])ccc1-2,-,-,93,-,-,-
O=CNc1ccc2c(c1)Cc1cc([N+](=O)[O-])ccc1-2,-,-,-,-,-,-
COc1cc(Cl)ccc1OCc1cc(C(=O)N2C[C@H]3CC[C@H]2C3)no1,-,-,-,-,-,-
CNC[C@@H]1Oc2cc(C#CCC(C)C)ccc2S(=O)(=O)N([C@H](C)CO)C[C@H]1C,.,.,.,-,.,.
CC/C(=N\Nc1ccccc1[N+](=O)[O-])c1ccc(O)cc1,-,-,-,-,-,52.6
c1ccc(-c2cc(N3CCCCC3)ncn2)cc1,-,-,86,.,-,-
Cc1nc2cc(NC(=O)c3ccc(Cl)cc3)ccc2n1C,50.2,-,-,-,-,-
Cc1nc2scc(-c3cccs3)c2c(=O)[nH]1,-,-,-,-,-,-
COc1ccc(Cn2c(SCc3ccc(C)cc3)nc3cc(OC)c(OC)cc3c2=N)cc1Cl,-,105,-,.,90,-
C[C@@H]1CN([C@@H](C)CO)C(=O)c2cc(-c3cccc(F)c3)cnc2O[C@@H]1CN(C)Cc1cccnc1,.,.,.,-,.,.
Cc1cccc(NC(=O)c2cc3ccccc3oc2=O)c1,53,-,-,-,-,-
c1ccc(-c2cc(-c3nc4ccccc4[nH]3)c3ccccc3n2)cc1,55,-,-,.,-,-
COC(=O)[C@H](C)NC(=O)Nc1cccc(C)c1,-,-,-,-,49.5,-
CCCOc1ccc(CSC(CC(=O)O)C(=O)O)cc1 (stereo unspecified),-,-,-,.,-,-
Cc1ccccc1NC(=O)c1ccc(F)c(S(=O)(=O)N2CCN(c3ccccn3)CC2)c1,-,-,-,-,-,-
CNC[C@@H]1Oc2cc(C#CC3CCCC3)ccc2S(=O)(=O)N([C@@H](C)CO)C[C@H]1C,.,.,.,-,.,.
O=C(C[C@@H]1CC[C@@H]2[C@H](COC[C@H](O)CN2C(=O)c2ccccc2)O1)Nc1ccc(-c2ccccc2)cc1,.,.,.,-,.,.
Cc1c(C(=O)Nc2cnccn2)oc2ccccc12,-,-,-,-,-,-
Cc1cc2nc(N3CCN(C(=O)c4ccco4)CC3)sc2cc1C,-,-,116,-,-,-
COC(=O)c1ccc2c(=O)n(CCCCCC(=O)N3CCN(c4ccc(F)cc4)CC3)c(=O)[nH]c2c1,56,-,.,.,-,60
COc1ccc(C(=O)Nc2sc3c(c2C#N)CCN(C(C)=O)C3)cc1,-,-,-,-,-,-
COc1cc(C(=O)OCC(=O)c2c[nH]c3ccccc23)ccc1OCC(=O)N1CCOCC1,-,-,-,.,-,-
CC(=O)c1c(C)[nH]c(C(=O)NCc2ccccc2Cl)c1C,-,-,.,.,-,-
CC(=O)CSc1nc2cc3c(cc2cc1C#N)OCCO3,84,-,-,61,-,-
CC(C)Cc1nc2oc3c(NCC4CCCO4)ncnc3c2c2c1CCC2 (stereo unspecified),54,-,-,.,-,-
O=C(CSCC(=O)N1CCN(c2ccccc2)CC1)Nc1nc(-c2ccc(Cl)s2)cs1,72,.,.,-,-,-
COCCn1c(SCC(=O)N2CCC(C)CC2)nc2ccccc2c1=O,-,-,-,-,-,-
CCC(=O)Nc1ccc2c(c1)OC[C@H](C)N(C(=O)CN(C)C)C[C@H](C)[C@H](OC)CN(C)C2=O,.,.,.,-,.,.
C[C@@H]1CN([C@H](C)CO)S(=O)(=O)c2ccc(-c3cccc(F)c3)cc2O[C@@H]1CN(C)S(=O)(=O)c1ccccc1,.,.,.,-,.,.
